TRHR PAM = allosterically enhances the human TRH receptor; P34981; TRHR cells, fluo-8 calcium fluorescence, EC20 TRH enhancement; enhancement, % at 2 µM; hit rate 0.66% among 360,000; in the data active means enhancement above about 30%; further: 0% is about no effect
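TRHR-expressing cells loaded with fluo-8 calcium dye were read kinetically (ex 480/em 530) during compound addition, then stimulated with an EC20 of TRH (10 nM final). Enhancement of the Gq-mediated intracellular calcium response was scored.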
D1 agonist = human D1 receptor agonism; P21728; HEK293 T-REx D1 cells, calcium flux, agonist mode; activation, % at 2 µM; hit rate 1% among 360,000; further: 0% is about no effect
Target sequence (P21728 whole entry, looked up): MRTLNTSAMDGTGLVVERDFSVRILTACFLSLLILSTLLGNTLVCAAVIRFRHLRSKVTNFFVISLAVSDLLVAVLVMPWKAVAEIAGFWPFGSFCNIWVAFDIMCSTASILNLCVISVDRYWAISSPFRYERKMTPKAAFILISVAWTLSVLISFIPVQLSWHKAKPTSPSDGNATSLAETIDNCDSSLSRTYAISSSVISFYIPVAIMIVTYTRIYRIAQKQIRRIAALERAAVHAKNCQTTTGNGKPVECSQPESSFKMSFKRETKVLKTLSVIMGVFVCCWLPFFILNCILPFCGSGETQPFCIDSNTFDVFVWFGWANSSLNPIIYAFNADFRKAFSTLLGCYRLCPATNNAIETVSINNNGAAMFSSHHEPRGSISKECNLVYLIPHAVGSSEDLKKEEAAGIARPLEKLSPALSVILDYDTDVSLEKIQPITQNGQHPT
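Tetracycline-induced HEK293 TREx D1 cells, force-coupled to calcium signalling, were dye-loaded with a no-wash calcium kit. Compound was pin-added after a 10 s baseline. Fluorescence was read kinetically at 1 cycle/s for 180 s, with calcium rises flagged as agonism.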
USP1 inh = inhibitors of human USP1/UAF1 deubiquitinase; O94782; AID 743255; hit rate 0.23% among 390,000; recombinant USP1/UAF1, Ub-Rhodamine cleavage fluorescence; Potency, µM (highest dose often 57.1 µM), for inactives: at the top dose activity change, negative = inhibition, usual class: inhibitors; active means well fitted inhibition curve with a large enough effect; further: potency means the concentration at half of the fitted maximal effect; on the % scale 0 is the no-effect control and ±100 the full control effect; nearly all actives have a fitted effect of over 60% in size
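High-throughput fluorogenic screen: 1nM USP1/UAF1 complex, Ub-Rho substrate 150nM final, 50mM HEPES pH 7.8 with 0.5mM EDTA, 0.1 mg/ml BSA, 1mM TCEP and 0.01% Tween-20.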
TRHR agonist = activates the human TRH receptor; activation, % at 2 µM; TRHR cells, calcium flux fluo-8, FDSS agonist mode; AID 493084; hit rate 0.18% among 360,000; P34981; further: 0% is about no effect
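Steps: seed TRHR cells overnight; add fluo-8 no-wash Ca dye, RT 30 min–1.5 h; record 10 s baseline; pin-transfer compounds; monitor fluorescence 1 cycle/s for the agonist window. Calcium increases flag candidate agonists.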
D1 antag = antagonists of human D1 dopamine receptor; HEK293 TREx D1 cells, calcium flux, dopamine EC80; stronger effect = lower value; activity change, negative = inhibition, % at 10 µM; hit rate 3.2% among 360,000; in the data active means activity change below about -30%; further: on the % scale 0 is the no-effect control and ±100 the full control effect
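Tetracycline-induced HEK293 Trex D1 cells, force-coupled to calcium, dye-loaded; compounds added and read 180 s, then EC80 dopamine added and calcium flux tracked kinetically another 180 s.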
D1 PAM = enhances dopamine response at the human D1 receptor; P21728; HEK293 TREx D1 cells, calcium flux, dopamine EC20 potentiation; potentiation, % at 10 µM; hit rate 0.036% among 360,000; in the data active means potentiation above about 30%; further: 0% is about no effect
Starred values were filed as active, the others as inactive. This is a sample that favours compounds with a hit; in the whole collection about 4.4% have one here. Unless noted, no stated cut-off is given here; in the data, active means activation above about 30%; inactive means the rest.

Results for CCOC(=O)C1CCCN(CC(=O)Nc2cc(C)cc(C)c2)C1 (centres undefined) ?
TRHR PAM: -10.4; D1 agonist: 2.9; USP1 inh: -5.0%; TRHR agonist: -0.7; D1 antag: -39.5*; D1 PAM: -2.9

What do the screens show for `N#CC1=C(N)Oc2c(oc(CO)cc2=O)C1c1ccccc1[N+](=O)[O-]` (centres undefined)?
TRHR PAM: -0.9; D1 agonist: -0.2; USP1 inh: -13.6%; TRHR agonist: 1.2; D1 antag: -35.3*; D1 PAM: -6.9

What do the screens show for `CCCN1C(=O)c2cccc3c(N4CCCCC4)ccc(c23)C1=O`?
TRHR PAM: 7.5; D1 agonist: 63.3*; USP1 inh: -20.9%; TRHR agonist: 21.5; D1 antag: 7.9; D1 PAM: -3.1

Results for Cc1ccc2nc(N/C(=N/S(=O)(=O)c3ccc(F)cc3F)c3ccccc3)sc2c1 ?
TRHR PAM: 2.6; D1 agonist: 12.6; USP1 inh: -17.2%; TRHR agonist: -0.6; D1 antag: 3.4; D1 PAM: 0.9

Results for Nc1nc(SCC(=O)Nc2cccc(S(=O)(=O)N3CCCCCC3)c2)n[nH]1 ?
TRHR PAM: 2.4; D1 agonist: 0.2; USP1 inh: -11.5%; TRHR agonist: 0.5; D1 PAM: -4.5

How did COC(=O)c1ccc(COC(=O)C(NC(=O)Cc2ccccc2)C(C)C)cc1 (centres undefined) do in these assays?
TRHR PAM: 24.4; D1 agonist: 5.9; USP1 inh: -11.1%; TRHR agonist: -0.2; D1 antag: -32.4*; D1 PAM: 2.0

Results for Cc1ccc(N2C(=O)NC(NS(=O)(=O)c3ccc(Cl)cc3)(C(F)(F)F)C2=O)cc1C (centres undefined) ?
TRHR PAM: 12.2; D1 agonist: 0.1; USP1 inh: -4.3%; TRHR agonist: 0.6; D1 antag: 6.4; D1 PAM: -3.1

What do the screens show for `CCNC(=O)c1ccc(NS(=O)(=O)c2ccc3[nH]c(=O)[nH]c3c2)cc1`?
TRHR PAM: 2.4; D1 agonist: 5.2; USP1 inh: -1.8%; TRHR agonist: 3.3; D1 antag: -40.6*; D1 PAM: -7.0

What do the screens show for `CCc1ccc(-c2nn(CC(=O)NC3CCCC3)c3c2cnc2ccc(C)cc23)cc1`?
TRHR PAM: 10.5; D1 agonist: 1.3; USP1 inh: -9.9%; TRHR agonist: 0.5; D1 antag: 19.1; D1 PAM: -2.2

How did Cc1oc(-c2cccc(Cl)c2)nc1CN1CCC(C(=O)NC2CC2)CC1 do in these assays?
TRHR PAM: -8.4; D1 agonist: 2.9; USP1 inh: -12.8%; TRHR agonist: 0.3; D1 antag: 4.9; D1 PAM: -3.9

What do the screens show for `Cc1ccc2c(c1)N(C(=O)CCC(=O)NCc1cccs1)CCO2`?
TRHR PAM: -3.3; D1 agonist: 0.8; USP1 inh: -8.8%; TRHR agonist: -0.6; D1 antag: 4.7; D1 PAM: -0.3

How did COC(=O)c1ccc(Oc2nc3c(c(=O)n(C)c(=O)n3C)n2Cc2ccc(Cl)c(Cl)c2)cc1 do in these assays?
TRHR PAM: 4.7; D1 agonist: -0.4; USP1 inh: -5.6%; TRHR agonist: -0.1; D1 antag: -0.4; D1 PAM: -0.2

What do the screens show for `COc1cc(OC)c(NS(=O)(=O)c2ccc3c(c2)NC(=O)CCS3)cc1Cl`?
TRHR PAM: 8.3; D1 agonist: 14.7; USP1 inh: -11.4%; TRHR agonist: -0.9; D1 antag: -38.2*; D1 PAM: 1.9

Results for O=C(Nc1nc2ccccc2s1)c1ccccc1 ?
TRHR PAM: 1.7; D1 agonist: 0.9; USP1 inh: -15.0%; TRHR agonist: 0.7; D1 antag: -2.6; D1 PAM: 3.3

Results for O=C(NCc1ccccc1F)c1cccc(NC(=O)N2CCSc3ncccc32)c1 ?
TRHR PAM: 2.0; D1 agonist: -0.8; USP1 inh: -13.4%; TRHR agonist: 0.4; D1 antag: -12.2; D1 PAM: -2.9

Results for O=C(Nc1nc(-c2ccccn2)cs1)c1ccco1 ?
TRHR PAM: 0.6; D1 agonist: 2.1; USP1 inh: -23.8%; TRHR agonist: -0.5; D1 antag: 4.9; D1 PAM: -3.8

What do the screens show for `N#Cc1c(-c2cccnc2)c2c([nH]c1=O)-c1ccccc1OC2`?
TRHR PAM: -7.0; D1 agonist: 0.7; USP1 inh: -20.7%; TRHR agonist: 10.9; D1 antag: -31.1*; D1 PAM: 2.7

Results for CN(C)c1ccc(/C=C/c2cc[n+]([O-])cc2)cc1 ?
TRHR PAM: 2.1; D1 agonist: 72.7*; TRHR agonist: 60.6*; D1 antag: 23.5; D1 PAM: -5.2

Results for O=C(CSc1nnnn1-c1cccc2c1CCCC2)N1CCOCC1 ?
TRHR PAM: 25.2; D1 agonist: 69.8*; USP1 inh: -7.4%; TRHR agonist: -1.0; D1 antag: -8.1; D1 PAM: 4.8

What do the screens show for `COc1cc2c(C(=O)N3CCN(c4cccc(Cl)c4)CC3)cn(C)c(=O)c2cc1OC`?
TRHR PAM: 2.2; D1 agonist: 0.9; USP1 inh: inconclusive; TRHR agonist: -0.3; D1 antag: -4.2; D1 PAM: 0.7

What do the screens show for `COc1ccc(/C=C/C(=O)c2ccccc2)cc1Cn1nnc2ccccc21`?
TRHR PAM: -6.3; D1 agonist: 3.2; USP1 inh: -14.3%; TRHR agonist: 0.5; D1 antag: -30.7*; D1 PAM: -2.0

What do the screens show for `O=C(NCCS(=O)(=O)NCc1ccccc1Cl)c1ccc2c(c1)OCO2`?
TRHR PAM: -0.6; D1 agonist: 0.0; USP1 inh: -18.3%; TRHR agonist: -0.1; D1 antag: -35.1*; D1 PAM: -12.8

What do the screens show for `CC1CN(c2nc3ccccn3c(=O)c2C=O)CC(C)O1` (centres undefined)?
TRHR PAM: -1.4; D1 agonist: 1.0; USP1 inh: -12.7%; TRHR agonist: 0.7; D1 antag: -33.9*; D1 PAM: -3.0

How did COc1cc(C(CC(=O)N2CCN(c3ccccc3)CC2)c2c(OC)cc(OC)c3ccc(=O)oc23)cc(OC)c1OC (centres undefined) do in these assays?
TRHR PAM: -8.3; D1 agonist: 1.3; USP1 inh: -14.0%; TRHR agonist: 0.1; D1 antag: -42.4*; D1 PAM: -7.8

What do the screens show for `O=C(Nc1c(C(=O)Nc2ccc(F)cc2)oc2ccccc12)c1ccccc1F`?
TRHR PAM: 0.8; D1 agonist: 4.9; USP1 inh: -31.3%; TRHR agonist: 0.5; D1 antag: -16.6; D1 PAM: -1.8

How did O=C(O)Cc1ccc(NC(=O)COc2ccc3ccccc3c2)cc1 do in these assays?
TRHR PAM: -0.4; D1 agonist: 1.2; USP1 inh: -0.8%; TRHR agonist: 0.0; D1 antag: -5.5; D1 PAM: -12.5

Screens: PubChem, National Center for Advancing Translational Sciences (NCATS)
